Most compounds without a hit are left out; they make up all but 10% or so of the library.
Six1-Eya2 inh – qHTS Assay for Inhibitors of the Six1/Eya2 Interaction; 0.56% of 360,000 active; Homeobox protein SIX1 (Homo sapiens) + Protein phosphatase EYA2 (Homo sapiens), …; AlphaScreen GST-Six1/His-Eya2 binding, biochemical; hits give low values; activity change, % (no concentration beside the values); in the data active = activity change below about -65%; inconclusive = mostly about -30% to -63%; note: % is set by controls: 0 for no effect and ±100 for the full control effect
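Compounds are tested against tagged Six1 and Eya2 proteins bridged by glutathione donor and nickel acceptor beads; after a one-hour incubation at 37 °C without light, AlphaScreen emission is recorded.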
HP1b chromo inh – HTS for Inhibitors of HP1-beta Chromodomain Interactions with Methylated Histone Tails | Chromobox protein homolog 1 (Homo sapiens), P83916 | AlphaScreen HP1-beta / biotin-H3K9me3 peptide binding | Potency, µM (series often up to 114 µM), for the others: top-dose activity change, negative = inhibition, hits mostly inhibitors | 0.56% of 390,000 active | AID 540317, 2011; note: potency is the fitted concentration of half-maximal effect; nearly all actives have a fitted effect of over 70% in size
Target sequence (P83916 whole entry, looked up): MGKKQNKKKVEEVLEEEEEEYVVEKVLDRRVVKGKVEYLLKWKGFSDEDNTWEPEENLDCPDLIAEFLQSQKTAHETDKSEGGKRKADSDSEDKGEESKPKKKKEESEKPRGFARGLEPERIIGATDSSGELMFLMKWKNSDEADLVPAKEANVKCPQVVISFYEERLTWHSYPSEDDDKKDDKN
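Compound inhibition of the preformed complex between 50 nM HP1-beta and 50 nM biotinylated H3K9me3 peptide was read by AlphaScreen. Buffer was PBS pH 7.4 with 0.01% Tween-20. Incubations ran 30 min at room temperature, with 10 ug/mL donor/acceptor beads.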
BAZ2B inh – qHTS Assay for Inhibitors of BAZ2B. Potency, µM (titrated, usually from 114 µM), for inactives: at the highest dose activity change, negative = inhibition, actives largely listed as inhibitors. Bromodomain adjacent to zinc finger domain protein 2B (Homo sapiens), Q9UIF8. AlphaScreen BAZ2B-H3K14Ac peptide displacement. 4.4% of 360,000 active; note: potency is the fitted concentration of half-maximal effect; % is set by controls: 0 for no effect and ±100 for the full control effect; nearly all actives have a fitted effect of over 60% in size
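BAZ2B (50 nM) with biotin-H3(5-23)K14Ac peptide (50 nM) in PBS pH 7.4, 0.01% Tween-20, preformed 30 min, then compound 30 min at room temperature; top concentration 110uM. AlphaScreen streptavidin donor/nickel chelate acceptor beads (10 ug/mL final), 20 min dark, signal read.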
JMJD2A Tudor inh – qHTS Assay for Inhibitors of JMJD2A-Tudor Domain. Lysine-specific demethylase 4A (Homo sapiens), O75164. AlphaScreen JMJD2A-Tudor / H3K4me3 peptide binding. Potency, µM (top dose mostly 114 µM), without a hit: at the top dose activity change, negative = inhibition, usual class: inhibitors. 4.4% of 390,000 active. AID 504339, 2011; note: potency is the fitted concentration of half-maximal effect; % is set by controls: 0 for no effect and ±100 for the full control effect; nearly all actives have a fitted effect of over 50% in size
CtBP-E1A inh – qHTS Assay for Inhibitors of the CtBP/E1A Interaction; CtBP / adenovirus E1A interaction (AlphaScreen); AlphaScreen GST-E1A/His-CtBP binding, 1536-well; hits give low values; activity change, % (test concentration not listed); 0.49% of 340,000 active; AID 651724, 2012; in the data active = activity change below about -65%; inconclusive = mostly about -30% to -63%; note: % is set by controls: 0 for no effect and ±100 for the full control effect
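Steps: dispense buffer (Tris pH 8.0, NaCl 300 mM, TCEP 1 mM, BSA, Tween 20); add 5X protein mix (GST-E1A, His-CtBP, 125 nM each); pin 23 nL compound; 2 h at 37 °C, dark; add 5X beads (50 ug/mL); 1 h; read.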
G9a inh – qHTS Assay for Inhibitors of Histone Lysine Methyltransferase G9a; G9a H3K9 monomethylation, AlphaScreen, 2 h; Histone-lysine N-methyltransferase EHMT2 (Homo sapiens), Q96KQ7; 8.8% of 350,000 active; Potency, µM (highest dose often 102 µM), without a hit: at the highest dose activity, negative = inhibition, hits mostly inhibitors; note: potency is the fitted concentration of half-maximal effect; % is set by controls: 0 for no effect and ±100 for the full control effect; nearly all actives have a fitted effect of over 75% in size
Target sequence (Q96KQ7 913-1193 limits assumed): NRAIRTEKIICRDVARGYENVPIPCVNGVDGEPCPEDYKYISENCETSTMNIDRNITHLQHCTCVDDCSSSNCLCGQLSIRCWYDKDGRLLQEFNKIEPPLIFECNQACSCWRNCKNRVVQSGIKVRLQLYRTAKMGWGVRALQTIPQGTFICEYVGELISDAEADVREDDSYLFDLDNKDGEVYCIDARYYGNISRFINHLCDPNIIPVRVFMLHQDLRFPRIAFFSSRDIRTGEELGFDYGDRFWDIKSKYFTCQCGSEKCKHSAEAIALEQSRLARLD
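G9a (20 nM) was preincubated 15 min with compound, then reacted 2 h at room temperature with 500 nM biotin-H3K9 peptide and 20 µM SAM. Monomethyl-H3K9 detected by AlphaScreen using anti-H3K9me1 antibody.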
* marks the source's active call; other numbers are inactive results; ? = inconclusive; . = no result given; [ ] = another dose, or the depositor's remark. Unless noted, calls come from the whole dose curve; as a rule, active = well fitted inhibition curve with a large enough effect; inconclusive = small, poorly fitted or top-dose-only effect; inactive = no such curve, though single readings can be large or run the other way.

SMILES	Six1-Eya2 inh	HP1b chromo inh	BAZ2B inh	JMJD2A Tudor inh	CtBP-E1A inh	G9a inh
COc1ccc(C2c3[nH]c4ccccc4c3C[C@H]3C(=O)N(C4CCN(Cc5ccccc5)CC4)CC(=O)N23)c(OC)c1 (stereo partly specified)	-7	-16%	-37%	22µM*	.	?
O=C(NCc1cccc(Cl)c1)C1CCCN(c2ncnc3onc(-c4ccc(F)cc4)c23)C1 (stereo unspecified)	.	54%	12%[57.1 µM]	-9%	.	-25%[59 µM]
Cc1cccc(NC(=S)N(CCCN2CCCC2)Cc2cccn2Cc2ccc(Cl)cc2)c1	-18	-15%	?	?	-14	45µM*
Cc1ccc(-c2ccc3c(c2)O[C@H](CN(C)Cc2cncnc2)[C@@H](C)CN([C@H](C)CO)S3(=O)=O)cc1	-4	.	.	.	1	.
Cc1ccc(C(=O)N/N=C/c2c(O)ccc3ccccc23)cn1	-74*	41%	0%	?	.	?
CCCn1c(SCC(=O)NNC(=O)c2ccc(OC)cc2)nnc1C(C)C	4	3%	4%	-19%	16	?
COc1ccc(C(=O)Nc2cccc(-c3nnc(-c4ccco4)o3)c2)cc1	?	30%	8%	-12%	?	3%[59 µM]
CCOc1ccc(NC(=O)C(c2ccccn2)N(C(=O)CCl)c2ccc(OCC)cc2)cc1 (stereo unspecified)	-15	-28%	?	?	-14	3.5µM*
O=C(O)c1ccc(NC(=O)C2(c3ccccc3)CCOCC2)cc1	15	23%	-6%	-1%	-4	-5%[12.7 µM]
O=C(CN1C(=O)NC2(CCCc3ccccc32)C1=O)NCc1cccs1 (stereo unspecified)	2	36%	5%	-2%	1	11%[12.7 µM]
Nc1c(C(=O)Nc2ccccc2Cl)nnn1Cc1cccc(Cl)c1	.	21%	-13%	-11%	.	-7%[59 µM]
CC1CN(C(=O)COc2coc(CN3CCc4ccccc4C3)cc2=O)CC(C)O1 (stereo unspecified)	2	38%	-4%	-1%	6	45µM*
CCOc1cc(CNn2cn[nH]c2=S)cc(Cl)c1OCc1ccccc1F	-2	9%	-2%	?	2	7.9µM*
O=[N+]([O-])c1ccccc1NCc1c(O)ccc2ccccc12	-22	?	35µM*	45µM*	.	?
Cc1ccc(CN2CCN(/N=C/c3cc(Br)ccc3F)CC2)cc1	-23	-1%	50µM*	?	-18	56µM*
Cc1ccc(NC(=O)CN2C(=O)S/C(=C\c3cc(Cl)c(OCC(=O)O)c(Cl)c3)C2=O)cc1	-4	20µM*	40µM*	45µM*	.	40µM*
c1ccc2c(c1)CCN(c1nc(CN3CCOCC3)nc3sc4c(c13)CCCC4)C2	-19	?	35µM*	-34%[57.1 µM]	-24	?
CCc1cc(/C(Cc2csc(C)n2)=N/O)c(O)cc1O	-12	29%	-34%	-13%	-7	15%[2.33 µM]
Cc1nc(Nc2ccc(Cl)cc2)c2oc3ccccc3c2n1	-7	-6%[57 µM]	-28%	?	3	2%[0.501 µM]
Cc1ccc(N2CC(C(=O)OCC(=O)c3c(N)n(CC(C)C)c(=O)n(C)c3=O)CC2=O)cc1 (stereo unspecified)	4	18%	23%	-9%	-10	10%[2.33 µM]
COc1ccc(-c2cc3c(=O)n(CC(=O)N4CCN(C)CC4)ncn3n2)cc1	-1	13%	0%	0%	-18	25%
NNc1nc2ccc(Cl)cc2s1	-21	-20%	50µM*	79µM*	-28	56µM*
COc1ccc(N2CCN(S(=O)(=O)c3csc(C(N)=O)c3)CC2)cc1	.	38%	-32%	-10%	.	-15%[59 µM]
COc1ccc(CN2CCN(c3cccc(C)c3C)CC2)cc1OC	7	17%	56µM*	7%	5	11µM*
COC(=O)c1cc(NS(=O)(=O)c2ccc(N3CCC(C)CC3)c([N+](=O)[O-])c2)cc(C(=O)OC)c1	-18	50µM*	?	22µM*	-1	?
SMILES	Six1-Eya2 inh	HP1b chromo inh	BAZ2B inh	JMJD2A Tudor inh	CtBP-E1A inh	G9a inh
Cc1ccc(NC(=O)c2c(C)oc3ccc(O)c(CN4CCN(Cc5ccccc5)CC4)c23)cc1	.	11%	-20%	-25%	.	-42%[59 µM]
CC1CCC2C(=O)N(c3ccc(NC4CCN(Cc5ccccc5)CC4)c([N+](=O)[O-])c3)C(=O)C2C1 (stereo unspecified)	?	?	35µM*	32µM*	.	40µM*
CCN(Cc1ccccc1)C(=O)c1cc2ccc3cccnc3c2[nH]1	.	11%	4%[57.1 µM]	-18%	.	-26%[59 µM]
[O]=[Bi][O][Bi]=[O]	.	.	.	.	.	0%[59 µM]
Cc1ccc(C(C)(C)C)c(OCCN2CCCC2)c1	-5	-15%	50µM*	4µM*	2	3.5µM*
CCn1cc2nc(SCc3ccc(F)cc3)n(CCc3ccccc3)c(=O)c2n1	.	20%	2%	-13%	.	0%[59 µM]
COC(=O)c1scc(-c2ccc(C)cc2)c1S(=O)(=O)Nc1ccc(N(C)C)cc1	.	?	8.9µM*	?	.	?
COc1cc(-c2nc3cnccn3c2Nc2ccc3c(c2)OCCO3)ccc1O	-9	0%	2%	-35%	-7	?
CCOc1ccc(S(=O)(=O)N2CCN(c3nc(-c4ccccc4)nc4ccccc34)CC2)cc1OCC	.	26%	.	-23%	.	.
CCCC(=O)OC1=C(C(C)=O)N(Cc2ccccc2)S(=O)(=O)c2ccccc21	.	15%	?	?	.	?
CCOc1cc(C(=S)N2CCCC2)ccc1OC	3	22%	3%	3%	14	-11%
Cc1ccc(C2=Nc3ccccc3N=C(c3ccc(F)cc3)C2)c(O)c1	.	60%	7%	-7%	.	0%[59 µM]
CN(CCO)c1ccc(C(C(=O)c2ccccc2)c2ccc(N(C)CCO)cc2)cc1	?	?	45µM*	45µM*	-26	4%[2.33 µM]
COc1c(C)cc(C(O)c2ncc(-c3ccccc3)[nH]2)cc1C (stereo unspecified)	-12	.	.	.	-10	.
CCCn1c(S(=O)(=O)O)nc2ccccc21	-3	18%	-15%	-15%	3	50µM*
COc1ccc(OC)c(CCNC(=O)CCc2cn(C)c3ccccc23)c1	-20	10%	?	?	-6	71µM*
CCCCC#Cc1nc(N)c2ncn([C@@H]3O[C@H](C(=O)NCC)[C@@H](O)[C@H]3O)c2n1	.	.	.	.	.	35%[12.7 µM]

Screening results: PubChem BioAssay, National Center for Advancing Translational Sciences (NCATS)
